# PubChem BioAssay (NCATS)
# Values joined by “and” are separate entries in the source; they are usually repeats but may differ in a detail not shown here. Equal entries are not always repeated. Inconclusive results are not listed. Where a call stands in place of a potency, no number is given. Active and inactive are the calls of the source. Unless noted, calls come from the whole dose curve; as a rule, active = well fitted curve in the direction sought with a large enough effect; inconclusive = small, poorly fitted or top-dose-only effect, or another doubt; inactive = no such curve, though single readings can be large; an effect the other way counts as inactive or inconclusive.
# Columns and labels:
# [1] = qHTS for Activators of Parkin Expression: LOPAC Validation Assay (FLuc Reporter) (AID 720573)
# Outline: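 Cells seeded, 24 h; compounds pinned, 7-pt dose response; 24 h at 37 C/5% CO2; volume reduced; FLuc reagent 10 min RT; luminescence read. Normalization: DMSO = 0, positive control = 100%.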
# [2] = qHTS assay for small molecule agonists of the antioxidant response element (ARE) signaling pathway measured by Nrf2-dependant transcriptional activity (AID 720636; active = well fitted curve in the direction sought with a large enough effect in the repeat runs; an effect the other way counts as inactive or inconclusive; note: potency is the fitted concentration of half-maximal effect)
# Outline: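 In HepG2 cells engineered with an Nrf2-responsive luciferase gene, ARE induction was quantified as luminescence after 16 hr compound treatment at 37 C.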
# [3] = qHTS assay for small molecule agonists of the antioxidant response element (ARE) signaling pathway measured by Nrf2-dependant transcriptional activity - cell viability counter screen (AID 720653; active = well fitted curve in the direction sought with a large enough effect in the repeat runs; an effect the other way counts as inactive or inconclusive); details: ARE-bla HepG2 viability, CellTiter-Glo ATP luminescence, 16 h; max response: stronger effect = lower value
# Outline: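 Cytotoxicity counter screen: intracellular ATP quantified by CellTiter-Glo luminescence in the same ARE-bla HepG2 plates, after 16 h compound exposure and a 2 h beta-lactamase substrate step.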
# [4] = molecular target: T1, Hexokinase-4 (Homo sapiens) + Glucokinase regulatory protein (Homo sapiens) (UniProt P35557+Q14397); experiment: qHTS assay for inhibitors of recombinant human GCK-GKRP interaction: Diaphorase-coupled assay (AID 743205)
# T1 sequence (P35557 whole entry, looked up): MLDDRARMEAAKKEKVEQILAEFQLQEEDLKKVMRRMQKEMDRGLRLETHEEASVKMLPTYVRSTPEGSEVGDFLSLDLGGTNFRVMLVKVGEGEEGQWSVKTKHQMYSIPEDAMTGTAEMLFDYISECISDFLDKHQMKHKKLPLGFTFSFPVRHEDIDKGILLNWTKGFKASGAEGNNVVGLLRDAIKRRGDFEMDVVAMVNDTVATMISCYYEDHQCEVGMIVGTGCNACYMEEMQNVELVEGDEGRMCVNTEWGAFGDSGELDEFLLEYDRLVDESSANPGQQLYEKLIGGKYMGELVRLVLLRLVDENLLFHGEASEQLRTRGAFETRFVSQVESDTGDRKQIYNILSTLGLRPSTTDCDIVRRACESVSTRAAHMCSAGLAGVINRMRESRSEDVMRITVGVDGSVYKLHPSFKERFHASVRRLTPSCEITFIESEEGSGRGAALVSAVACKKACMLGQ
# T1 sequence (Q14397 whole entry, looked up): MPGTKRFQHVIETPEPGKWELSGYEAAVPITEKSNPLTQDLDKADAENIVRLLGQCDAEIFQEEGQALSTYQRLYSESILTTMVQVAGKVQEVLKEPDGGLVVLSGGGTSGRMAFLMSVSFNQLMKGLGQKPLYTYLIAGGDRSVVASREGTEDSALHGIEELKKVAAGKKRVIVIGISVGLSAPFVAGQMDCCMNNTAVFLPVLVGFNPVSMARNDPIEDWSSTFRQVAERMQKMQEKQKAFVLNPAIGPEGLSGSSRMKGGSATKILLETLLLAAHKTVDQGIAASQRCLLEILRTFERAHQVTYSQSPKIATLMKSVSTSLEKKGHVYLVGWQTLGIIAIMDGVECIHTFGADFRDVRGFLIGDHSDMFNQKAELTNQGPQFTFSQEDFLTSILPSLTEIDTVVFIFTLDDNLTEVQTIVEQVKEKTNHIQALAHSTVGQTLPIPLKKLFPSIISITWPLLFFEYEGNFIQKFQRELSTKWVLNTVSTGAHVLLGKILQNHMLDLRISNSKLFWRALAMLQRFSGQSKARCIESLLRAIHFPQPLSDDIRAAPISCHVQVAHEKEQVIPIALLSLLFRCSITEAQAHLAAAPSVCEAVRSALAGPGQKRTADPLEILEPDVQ
# Outline: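 25 mM Hepes pH 7.6, 5 mM glucose, 0.4 mM ATP, 4 U/ml G6PDH; 10 nM each GST-GCK/FLAG-GKRP. Kinetic fluorescence read, 1/min × 30 min. Normalized: DMSO ± enzyme = max/min.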
# [5] = molecular target: T1, Hexokinase-4 (Homo sapiens) + Glucokinase regulatory protein (Homo sapiens); experiment: qHTS assay for inhibitors of recombinant human GCK-GKRP interaction: ADP-Glo assay (AID 743206)
# Outline: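 GST-GCK and FLAG-GKRP (15 nM each in the dispensed mix, with 2 uM S6P) react with 0.4 mM ATP and 5 mM glucose (final) in Hepes pH 7.6 for 60 min at room temperature. ADP is measured by ADP-Glo luminescence.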
# [6] = molecular target: T1, Hexokinase-4 (Homo sapiens) + Glucokinase regulatory protein (Homo sapiens); experiment: qHTS assay for inhibitors of recombinant human GCK-GKRP interaction: HTRF assay (AID 743207)
# Outline: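 5 nM GST-GCK + 5 nM FLAG-GKRP + 2 uM S6P, pH 7.1 buffer (25 mM Hepes, 2 mM MgCl2, 25 mM KCl, 1 mM DTT, Tween/BSA); pin-transferred cpd; anti-FLAG XL665/anti-GST K; 60 min RT; HTRF.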
# [7] = qHTS assay for cell viability of HEK293 cells (AID 743288); details: ATP luminescence (CellTiter-Glo), 18 h; max response: stronger effect = lower value; note: nearly all actives have a fitted effect of over 50% in size
# Outline: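 HEK293 parental, 2,000 cells/well; ≥5 h pre-incubation 37 C; pintool compound addition; 18 h, 37 C; CellTiter-Glo 30 min RT; luminescence read.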
# [8] = qHTS assay for cell viability of the p53RE-bla HCT-116 cell line (AID 743292); note: nearly all actives have a fitted effect of over 55% in size
# Outline: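 Intracellular ATP of p53RE-bla HCT-116 cells measured by luciferase luminescence following 16 h compound incubation at 37 C; DMSO-only wells served as vehicle controls.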
# [9] = qHTS profiling of the MIPE4 collection as inhibitors of Plasmodium falciparum (3D7) proliferation (AID 743344; call rule not given here); details: P. falciparum 3D7 in erythrocytes, SYBR Green DNA fluorescence, 72 h; at 28.5 µM (top of the series)
# Outline: (§1)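 Erythrocytes infected with P. falciparum (0.3% parasitemia, 2.5% hematocrit) incubated with compounds 72 h at 37 C, 5% CO2. Lysis with saponin/Triton buffer containing SYBR Green I, overnight at room temperature in the dark; DNA fluorescence (485/535 nm) normalised to 0.29 uM artemisinin and DMSO.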
# [10] = qHTS profiling of the MIPE4 collection as inhibitors of Plasmodium falciparum (DD2) proliferation (AID 743345; call rule not given here); details: P. falciparum Dd2 in erythrocytes, SYBR Green DNA, 72 h; at 28.5 µM (top of the series)
# Outline: as §1
# [11] = qHTS profiling of the MIPE4 collection as inhibitors of Plasmodium falciparum (DD2) proliferation (Rep 2) (AID 743346; call rule not given here); details: P. falciparum Dd2 in erythrocytes, SYBR Green DNA, 72 h; at 28.5 µM (top of the series)
# Outline: as §1
# [12] = qHTS profiling of the MIPE4 collection as inhibitors of Plasmodium falciparum (HB3) proliferation (AID 743347; call rule not given here); details: P. falciparum HB3 in erythrocytes, SYBR Green DNA, 72 h; at 28.5 µM (top of the series)
# Outline: as §1
# [13] = qHTS assay for measurement of the activity of small molecule inhibitors on Zika virus induced Caspase-3 activity in human iPSC derived neural progenitor cells (hNPCs) (AID 1224857); note: nearly all actives have a fitted effect of over 65% in size; note: potency is the fitted concentration of half-maximal effect
# Outline: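 After overnight (16–20 h) culture at 350 cells/well, hNPCs get compound, then ZIKV 2 FFU/cell one hour later. Six hours on, Caspase-Glo 3/7 is added and luminescence measured.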
# [14] = qHTS assay for measurement of the activity of small molecule inhibitors on Zika virus induced Caspase-3 activity in human astrocytoma cells (AID 1224859); note: potency is the fitted concentration of half-maximal effect
# Outline: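 Inhibition of Zika-induced caspase-3/7 activity: SNB-19 cells, 1 h compound pretreatment, ZIKV 2 FFU/cell for 6 h at 37 C, Caspase-Glo luminescence read-out.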
# [15] = qHTS Assay for Identifying Gametocytocidal Compounds (AID 743244); note: potency is the fitted concentration of half-maximal effect;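 for max response: actives lower the fluorescent signal which means gametocytes are killed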; details: P. falciparum 3D7 stage III-V gametocytes, alamarBlue, 72 h; max response: stronger effect = lower value
# Outline: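 Using 20,000 stage III–V 3D7 gametocytes per well, compounds were incubated 72 h under 37 °C/5% CO2. Viability was then assessed by 24 h alamarBlue reduction, measured fluorometrically at 525/598 nm.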
# [16] = qHTS assay to identify small molecule inhibitors of chordoma cells - UCH-1 (AID 1259355); note: nearly all actives have a fitted effect of over 55% in size
# Outline: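 Seed 800 cells per well; incubate overnight at 37 C, 5% CO2. Add test compounds (15 concentrations), then the auranofin–topoisomerase-agent combination. Incubate 48hr, add CellTiter-Glo, wait 30min, read luminescence.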
# [17] = qHTS assay to identify small molecule inhibitors of chordoma cells - UCH-2 (AID 1259356)
structure (smiles),measurement,setting,value
CN(C)CCC(c1ccc(Cl)cc1)c1ccccn1 (centres undefined),Potency,[1],inactive
same,Potency,[2],inactive
same,max response,[3],-2.73% (inactive)
same,outcome,[4],inactive
same,Potency,[5],inactive
same,Potency,[6],inactive
same,max response,[7],-8.98% (inactive)
same,Potency,[8],inactive
same,"parasite growth, % of DMSO control",[9],105%
same,"parasite growth remaining, % of DMSO control (lower = more inhibition)",[10],70.9%
same,"parasite growth, % of control (lower = inhibition)",[11],38.1%
same,"growth, % of control",[12],78.9%
same,Potency,[13],inactive
same,Potency,[14],inactive
OCC1O[C@H](O)C(Cl)C(O)C1O (some centres undefined),Potency,[1],inactive
same,outcome,[4],inactive
same,Potency,[5],inactive
same,Potency,[6],inactive
same,max response,[15],14.4% (inactive)
same,Potency,[13],inactive
same,Potency,[14],inactive
O=c1[nH]c2cc(C(F)(F)F)ccc2n1-c1cc(C(F)(F)F)ccc1O,Potency,[1],inactive
same,outcome,[4],inactive
same,Potency,[5],inactive
same,Potency,[13],inactive
same,Potency,[14],inactive
O=C1NC(=O)c2c1c(-c1ccccc1)cc1[nH]c3ccc(O)cc3c21,Potency,[13],inactive
CCOC(=O)C1=C(C)NC(C)=C(C(=O)OCC)C1c1c(F)c(F)c(F)c(F)c1F,Potency,[1],inactive
same,outcome,[4],inactive
same,Potency,[5],inactive
same,Potency,[6],inactive
same,max response,[15],17% (inactive)
same,Potency,[13],inactive
same,Potency,[14],inactive
O=C(Nc1ccccc1)c1cc([N+](=O)[O-])ccc1Cl,Potency,[1],inactive
same,Potency,[2],3.06 µM (active)
same,max response,[3],-18.4% (inactive)
same,outcome,[4],inactive
same,Potency,[5],inactive
same,Potency,[6],inactive
same,max response,[15],-5.62% (inactive)
same,max response,[7],-11.7% (inactive)
same,Potency,[8],inactive
same,Potency,[13],inactive
same,Potency,[14],inactive
CCCN(CC1CC1)c1nc(C)nc(Nc2c(Cl)cc(Cl)cc2Cl)c1Cl,Potency,[1],inactive
same,outcome,[4],inactive
same,Potency,[5],inactive
same,Potency,[6],inactive
same,max response,[15],18.2% (inactive)
same,Potency,[13],inactive
same,Potency,[14],inactive
O=C(/C=C/c1ccc(O)cc1)c1ccc(O)cc1O,Potency,[1],inactive
same,outcome,[4],inactive
same,Potency,[5],inactive
same,Potency,[13],2.82 µM (active)
same,Potency,[14],1.26 µM (active)
CC(C)NC[C@H](O)COc1cccc2[nH]ccc12,max response,[15],4.63% (inactive)
same,Potency,[13],inactive
same,Potency,[14],inactive
c1ccc(-c2ccccn2)nc1,Potency,[1],inactive
same,outcome,[4],inactive
same,Potency,[5],inactive
same,max response,[15],29.6% (inactive)
same,Potency,[13],inactive
same,Potency,[14],inactive
O=C(O)c1cc(=O)c2ccccc2[nH]1,outcome,[4],inactive
same,Potency,[5],inactive
same,max response,[15],-5.82% (inactive)
same,Potency,[13],inactive
same,Potency,[14],inactive
NCCCS(=O)(=O)O,Potency,[1],inactive
same,outcome,[4],inactive
same,Potency,[5],inactive
same,Potency,[6],inactive
same,max response,[15],2.49% (inactive)
same,Potency,[13],inactive
same,Potency,[14],inactive
CC12C(=O)OC(=O)C1(C)C1CCC2O1 (centres undefined),outcome,[4],inactive
same,Potency,[5],inactive
same,Potency,[6],inactive
same,max response,[15],3.18% (inactive)
same,Potency,[13],inactive
same,Potency,[14],inactive
O=C(c1ccc(Cl)cc1)N1CCN(c2ccc([N+](=O)[O-])c3ncccc23)CC1,outcome,[4],inactive
same,Potency,[5],inactive
same,Potency,[6],inactive
same,max response,[15],-0.851% (inactive)
same,Potency,[13],inactive
same,Potency,[14],inactive
Oc1ccccc1O,max response,[3],-28.6% (inactive)
same,outcome,[4],inactive
same,Potency,[5],inactive
same,Potency,[6],inactive
same,Potency,[8],inactive
same,Potency,[13],inactive
same,Potency,[14],inactive
C#CC1(O)CC[C@H]2[C@@H]3CCC4=CCCC[C@@H]4[C@H]3CC[C@@]21C (some centres undefined),max response,[15],18.8% (inactive)
same,Potency,[13],inactive
same,Potency,[16],inactive
same,Potency,[17],inactive
O=c1[nH]c2cc([N+](=O)[O-])c([N+](=O)[O-])cc2[nH]c1=O,outcome,[4],inactive
same,Potency,[5],inactive
same,Potency,[6],inactive
same,max response,[15],23.7% (inactive)
same,Potency,[13],inactive
same,Potency,[14],inactive
O=C(c1cc(O)c(O)c([N+](=O)[O-])c1)c1ccccc1F,Potency,[1],inactive
same,outcome,[4],inactive
same,Potency,[5],inactive
same,max response,[15],18.1% (inactive)
same,Potency,[13],inactive
same,Potency,[14],inactive
CN1CCc2cc(NC(=O)Nc3cccnc3)ccc21,outcome,[4],inactive
same,Potency,[5],inactive
same,Potency,[6],inactive
same,Potency,[13],inactive
same,Potency,[14],inactive
CC1CN(S(=O)(=O)c2cccc3cnccc23)CCN1 (centres undefined),Potency,[1],inactive
same,outcome,[4],inactive
same,Potency,[5],inactive
same,max response,[15],23.3% (inactive)
same,Potency,[13],inactive
same,Potency,[14],inactive
CCCCCCCCCCCCCCCC(=O)OC(CC(=O)O)C[N+](C)(C)C (centres undefined),Potency,[1],inactive
same,outcome,[4],inactive
same,Potency,[5],inactive
same,Potency,[6],inactive
same,max response,[15],-5.64% (inactive)
same,Potency,[13],inactive
same,Potency,[14],inactive
Clc1ccccc1-c1nc(-c2ccncc2)no1,max response,[15],20.9% (inactive)
same,Potency,[13],inactive
same,Potency,[17],inactive
NO,Potency,[1],inactive
same,outcome,[4],inactive
same,Potency,[5],inactive
same,Potency,[6],inactive
same,max response,[15],-10.7% (inactive)
same,Potency,[13],inactive
CN(C)c1nc(N)c(C(=O)N=C(N)N)nc1Cl,outcome,[4],inactive
same,Potency,[5],inactive
same,Potency,[6],inactive
same,max response,[15],11% (inactive)
same,Potency,[13],inactive
same,Potency,[14],inactive
COc1cccc(OC)c1OCCNCC1COc2ccccc2O1 (centres undefined),Potency,[1],inactive
same,outcome,[4],inactive
same,Potency,[5],inactive
same,Potency,[6],inactive
same,max response,[15],16.7% (inactive)
same,Potency,[13],inactive
NC(N)=NC(=O)c1nc(Cl)c(N2CCCCCC2)nc1N,outcome,[4],inactive
same,Potency,[5],inactive
same,Potency,[6],inactive
same,Potency,[15],0.891 µM (active)
same,Potency,[13],inactive
same,Potency,[14],inactive
CCCCCCCCCCCCCCCCCC(=O)O,Potency,[2],inactive
same,max response,[3],-2.11% (inactive) and 6.03% (inactive) and 17.1% (inactive)
same,max response,[15],-10.4% (inactive)
same,max response,[7],-8.42% (inactive) and -6.66% (inactive) and -3.76% (inactive)
same,Potency,[8],inactive
same,Potency,[13],inactive
same,Potency,[16],inactive
COc1cc(SC)ccc1C(=O)N1CCC(Cc2ccccc2)CC1,Potency,[1],inactive
same,outcome,[4],inactive
same,Potency,[5],inactive
same,Potency,[6],inactive
same,max response,[15],12.7% (inactive)
same,Potency,[13],inactive
Fc1cccc(/C=N/N=C/c2cccc(F)c2)c1,outcome,[4],inactive
same,Potency,[5],inactive
same,Potency,[6],inactive
same,max response,[15],22.7% (inactive)
same,Potency,[13],inactive
same,Potency,[14],inactive
COc1cc(OC)c(/C=C2/C(=O)Nc3ccccc32)c(OC)c1,Potency,[1],inactive
same,outcome,[4],inactive
same,Potency,[5],inactive
same,Potency,[6],inactive
same,max response,[15],33.5% (inactive)
same,Potency,[13],inactive
same,Potency,[14],inactive
